Drawing on the supplement of paper PMC10849652, this text covers log2 fold change for 23 targets.

About 8,800 targets were measured; listed, in parts, are those with a hit and a random draw of the rest. About 0.5% of all pairs of compound and target were hits.

Sequence of UniProt P35573 (P35573 whole entry, looked up): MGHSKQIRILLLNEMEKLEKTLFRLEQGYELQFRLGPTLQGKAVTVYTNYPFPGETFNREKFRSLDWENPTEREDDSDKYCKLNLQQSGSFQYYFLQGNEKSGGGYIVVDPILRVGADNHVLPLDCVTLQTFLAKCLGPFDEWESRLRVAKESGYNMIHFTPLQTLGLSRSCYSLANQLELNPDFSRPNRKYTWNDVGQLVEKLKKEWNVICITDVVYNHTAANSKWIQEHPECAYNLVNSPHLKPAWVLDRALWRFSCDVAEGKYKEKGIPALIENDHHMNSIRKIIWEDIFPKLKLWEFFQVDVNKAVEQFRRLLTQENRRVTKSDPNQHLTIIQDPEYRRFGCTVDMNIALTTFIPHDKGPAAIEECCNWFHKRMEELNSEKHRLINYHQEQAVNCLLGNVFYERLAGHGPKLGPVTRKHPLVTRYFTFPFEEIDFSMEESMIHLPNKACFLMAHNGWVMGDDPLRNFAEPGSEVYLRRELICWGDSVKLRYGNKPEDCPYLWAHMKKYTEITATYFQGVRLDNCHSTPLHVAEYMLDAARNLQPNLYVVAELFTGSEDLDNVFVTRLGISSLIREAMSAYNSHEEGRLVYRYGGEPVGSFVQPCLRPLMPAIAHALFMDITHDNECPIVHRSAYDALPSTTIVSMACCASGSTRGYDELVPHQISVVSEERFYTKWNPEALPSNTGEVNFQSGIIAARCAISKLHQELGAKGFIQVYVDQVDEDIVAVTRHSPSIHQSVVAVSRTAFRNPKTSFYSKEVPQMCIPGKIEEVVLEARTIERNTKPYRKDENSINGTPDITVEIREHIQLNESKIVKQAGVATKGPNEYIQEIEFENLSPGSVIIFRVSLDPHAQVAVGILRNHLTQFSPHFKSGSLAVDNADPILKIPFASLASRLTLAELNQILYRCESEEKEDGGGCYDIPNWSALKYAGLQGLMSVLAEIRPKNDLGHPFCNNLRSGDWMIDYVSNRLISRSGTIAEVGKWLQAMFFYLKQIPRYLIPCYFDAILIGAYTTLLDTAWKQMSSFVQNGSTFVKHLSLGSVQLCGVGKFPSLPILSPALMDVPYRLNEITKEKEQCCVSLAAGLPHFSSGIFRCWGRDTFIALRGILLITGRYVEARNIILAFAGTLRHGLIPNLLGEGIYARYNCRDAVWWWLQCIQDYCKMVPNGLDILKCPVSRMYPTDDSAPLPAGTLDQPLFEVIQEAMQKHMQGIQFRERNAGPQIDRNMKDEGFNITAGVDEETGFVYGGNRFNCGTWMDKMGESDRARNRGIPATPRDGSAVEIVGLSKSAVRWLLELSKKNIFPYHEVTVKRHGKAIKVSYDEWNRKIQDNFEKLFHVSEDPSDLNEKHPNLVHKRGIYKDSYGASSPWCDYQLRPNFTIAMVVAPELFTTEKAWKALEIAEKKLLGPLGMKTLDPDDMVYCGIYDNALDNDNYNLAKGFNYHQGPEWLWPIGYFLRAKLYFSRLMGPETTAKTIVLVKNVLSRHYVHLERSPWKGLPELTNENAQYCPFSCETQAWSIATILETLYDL
Sequence of UniProt O43865 (O43865 whole entry, looked up): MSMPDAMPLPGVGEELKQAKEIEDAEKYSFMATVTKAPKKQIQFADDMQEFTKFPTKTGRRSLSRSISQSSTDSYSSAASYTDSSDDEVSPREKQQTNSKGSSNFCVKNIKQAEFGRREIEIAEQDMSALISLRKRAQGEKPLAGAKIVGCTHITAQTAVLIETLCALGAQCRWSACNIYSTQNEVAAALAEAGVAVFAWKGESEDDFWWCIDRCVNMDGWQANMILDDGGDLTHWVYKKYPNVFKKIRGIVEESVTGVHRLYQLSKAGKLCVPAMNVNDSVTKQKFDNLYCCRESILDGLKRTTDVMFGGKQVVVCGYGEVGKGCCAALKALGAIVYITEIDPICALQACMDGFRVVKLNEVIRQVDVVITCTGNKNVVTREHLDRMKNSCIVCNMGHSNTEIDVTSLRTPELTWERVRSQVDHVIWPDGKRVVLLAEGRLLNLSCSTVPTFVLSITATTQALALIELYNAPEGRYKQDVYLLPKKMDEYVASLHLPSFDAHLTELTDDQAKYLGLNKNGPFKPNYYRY
Sequence of UniProt P04083 (P04083 whole entry, looked up): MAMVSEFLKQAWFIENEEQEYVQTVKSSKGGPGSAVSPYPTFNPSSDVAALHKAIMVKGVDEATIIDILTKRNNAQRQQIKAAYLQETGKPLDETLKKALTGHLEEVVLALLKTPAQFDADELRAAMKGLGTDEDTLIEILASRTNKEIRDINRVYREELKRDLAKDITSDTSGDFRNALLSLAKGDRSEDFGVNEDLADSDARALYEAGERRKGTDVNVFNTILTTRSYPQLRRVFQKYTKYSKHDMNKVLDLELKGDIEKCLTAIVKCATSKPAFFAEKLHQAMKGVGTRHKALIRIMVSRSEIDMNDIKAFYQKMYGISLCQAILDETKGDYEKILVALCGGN
Sequence of UniProt Q9H1I8 (Q9H1I8 whole entry, looked up): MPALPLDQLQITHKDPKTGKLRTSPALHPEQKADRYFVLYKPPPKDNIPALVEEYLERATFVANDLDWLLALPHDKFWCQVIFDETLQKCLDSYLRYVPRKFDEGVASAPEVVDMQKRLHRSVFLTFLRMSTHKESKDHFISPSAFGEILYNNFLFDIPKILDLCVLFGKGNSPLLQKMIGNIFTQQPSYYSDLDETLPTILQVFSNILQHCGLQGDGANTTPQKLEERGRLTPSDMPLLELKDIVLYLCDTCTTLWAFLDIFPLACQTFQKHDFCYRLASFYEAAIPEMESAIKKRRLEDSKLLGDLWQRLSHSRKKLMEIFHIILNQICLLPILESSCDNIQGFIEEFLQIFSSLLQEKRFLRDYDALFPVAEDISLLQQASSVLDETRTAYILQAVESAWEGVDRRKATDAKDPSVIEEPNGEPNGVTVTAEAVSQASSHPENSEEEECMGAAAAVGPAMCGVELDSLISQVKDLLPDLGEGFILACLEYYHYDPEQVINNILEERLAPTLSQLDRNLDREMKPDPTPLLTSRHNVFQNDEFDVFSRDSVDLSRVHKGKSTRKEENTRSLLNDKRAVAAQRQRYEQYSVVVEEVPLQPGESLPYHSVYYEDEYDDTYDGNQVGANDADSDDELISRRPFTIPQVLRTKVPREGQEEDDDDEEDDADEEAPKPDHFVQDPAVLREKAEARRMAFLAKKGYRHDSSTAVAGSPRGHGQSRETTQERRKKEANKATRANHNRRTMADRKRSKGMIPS
Sequence of UniProt O14727 (O14727 whole entry, looked up): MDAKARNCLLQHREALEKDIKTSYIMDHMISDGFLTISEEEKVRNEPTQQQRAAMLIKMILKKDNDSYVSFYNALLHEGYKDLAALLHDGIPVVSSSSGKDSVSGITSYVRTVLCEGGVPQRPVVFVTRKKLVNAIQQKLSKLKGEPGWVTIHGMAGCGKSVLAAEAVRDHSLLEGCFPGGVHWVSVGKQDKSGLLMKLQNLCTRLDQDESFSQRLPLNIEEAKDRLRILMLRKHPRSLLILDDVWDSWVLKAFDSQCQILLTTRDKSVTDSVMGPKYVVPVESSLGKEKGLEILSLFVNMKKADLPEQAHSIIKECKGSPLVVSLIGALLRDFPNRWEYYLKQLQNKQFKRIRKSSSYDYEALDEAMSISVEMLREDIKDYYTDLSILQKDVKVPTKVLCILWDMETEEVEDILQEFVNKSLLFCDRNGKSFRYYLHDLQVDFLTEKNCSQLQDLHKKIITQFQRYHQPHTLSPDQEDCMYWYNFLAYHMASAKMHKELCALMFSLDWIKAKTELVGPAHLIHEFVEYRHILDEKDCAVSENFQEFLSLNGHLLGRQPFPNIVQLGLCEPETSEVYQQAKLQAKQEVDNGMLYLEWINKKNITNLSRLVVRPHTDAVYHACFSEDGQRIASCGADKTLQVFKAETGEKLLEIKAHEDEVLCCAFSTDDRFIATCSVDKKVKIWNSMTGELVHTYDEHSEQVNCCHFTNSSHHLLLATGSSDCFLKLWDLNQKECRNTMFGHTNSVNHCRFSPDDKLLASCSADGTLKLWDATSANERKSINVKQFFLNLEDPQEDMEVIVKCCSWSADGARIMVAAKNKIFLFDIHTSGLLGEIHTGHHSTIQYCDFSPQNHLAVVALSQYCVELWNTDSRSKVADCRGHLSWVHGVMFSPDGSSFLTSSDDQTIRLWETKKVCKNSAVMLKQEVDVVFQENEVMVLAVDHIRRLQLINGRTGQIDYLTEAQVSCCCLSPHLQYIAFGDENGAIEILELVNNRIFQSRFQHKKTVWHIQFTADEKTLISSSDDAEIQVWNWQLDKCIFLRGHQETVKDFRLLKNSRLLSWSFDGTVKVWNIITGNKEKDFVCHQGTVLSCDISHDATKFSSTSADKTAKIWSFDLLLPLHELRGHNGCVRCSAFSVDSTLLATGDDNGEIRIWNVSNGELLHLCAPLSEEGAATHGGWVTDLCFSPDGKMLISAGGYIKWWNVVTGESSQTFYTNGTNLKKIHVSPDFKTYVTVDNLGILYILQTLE
Sequence of UniProt Q9UG63 (Q9UG63 whole entry, looked up): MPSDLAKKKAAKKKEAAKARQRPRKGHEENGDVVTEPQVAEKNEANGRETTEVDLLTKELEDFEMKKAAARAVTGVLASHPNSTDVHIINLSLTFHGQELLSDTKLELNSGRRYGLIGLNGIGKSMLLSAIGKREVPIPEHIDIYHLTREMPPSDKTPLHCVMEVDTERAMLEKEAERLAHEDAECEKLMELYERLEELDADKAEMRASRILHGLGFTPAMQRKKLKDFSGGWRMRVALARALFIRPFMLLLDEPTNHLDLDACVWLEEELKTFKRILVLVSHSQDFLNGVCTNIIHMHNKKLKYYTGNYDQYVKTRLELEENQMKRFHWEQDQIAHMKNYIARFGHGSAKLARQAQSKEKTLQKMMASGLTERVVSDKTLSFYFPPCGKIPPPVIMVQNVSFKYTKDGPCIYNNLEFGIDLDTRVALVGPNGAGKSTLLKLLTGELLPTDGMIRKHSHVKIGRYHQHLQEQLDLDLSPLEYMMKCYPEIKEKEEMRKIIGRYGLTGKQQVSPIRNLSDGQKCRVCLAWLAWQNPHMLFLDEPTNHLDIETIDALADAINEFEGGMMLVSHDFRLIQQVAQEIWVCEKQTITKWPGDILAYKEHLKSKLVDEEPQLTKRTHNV

Compound in the test: COc1cc2nc(-c3cc(F)ccc3O)nc(N[C@@H]3CNC[C@H]3C(C)(C)O)c2cc1OC
Description: log2 fold change, soluble protein after heating vs DMSO (PISA); higher = thermal stabilisation; K562 lysate, 10 uM; active = over 0.2 and 3.5 SD of the protein, either way, in both replicates (recomputed). In short, it runs like this:
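The values are log-two fold changes in thermal stability compared with solvent controls and come from duplicates. They were obtained by TMTpro 16plex LC-MS/MS, with channel sums equalised, on the supernatant after 21,000xg for 90 min. That supernatant came from crude K562 extract at 1 mg/mL protein treated with 10 μM compound for 30 min, heated for 3 min across 48°C-58°C, pooled and brought to 0.5% NP-40 at 4°C.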
ABCF3 (UniProt Q9NUQ8): the log2 fold change is -0.003 (inactive).

Regarding AP3D1 isoform 5 (UniProt O14617), the log2 fold change is 0.004 (inactive).

For the target APAF1 (UniProt O14727), the log2 fold change is 0.061 (inactive).

AGL (UniProt P35573): the log2 fold change is -0.012 (inactive).

ANKRD27 (UniProt Q96NW4): the log2 fold change is -0.087 (inactive).

Regarding AKR1B1 (UniProt P15121), the log2 fold change is -0.008 (inactive).

As to AFF1 isoform 2 (UniProt P51825), the log2 fold change was 0.157 (inactive).

Take ANXA1 (UniProt P04083): the log2 fold change was 0.008 (inactive).

AARS2 (UniProt Q5JTZ9): the log2 fold change is -0.119 (inactive).

On to AKAP8L (UniProt Q9ULX6), for which the log2 fold change was 0.011 (inactive).

Regarding AHCYL1 (UniProt O43865), the log2 fold change was -0.003 (inactive).

With ADRM1 (UniProt Q16186), the log2 fold change is -0.001 (inactive).

Consider ALDH6A1 (UniProt Q02252), for which the log2 fold change is 0.061 (inactive).

In the case of ACACA isoform 4 (UniProt Q13085), the log2 fold change is 0 (inactive).

For ASCC2 (UniProt Q9H1I8), the log2 fold change was 0.016 (inactive).

Consider ACBD6 (UniProt Q9BR61), for which the log2 fold change was 0.016 (inactive).

As to ALG13 (UniProt Q9NP73), the log2 fold change is 0 (inactive).

In the case of AMD1 (UniProt P17707), the log2 fold change is 0.261 (inactive).

For the target AK4 (UniProt P27144), the log2 fold change was -0.034 (inactive).

In the case of AIFM2 (UniProt Q9BRQ8), the log2 fold change is -0.034 (inactive).

Consider ASB6 (UniProt Q9NWX5), for which the log2 fold change is 0.073 (inactive).

Turning to ABCF2 isoform 2 (UniProt Q9UG63), the log2 fold change was 0.025 (inactive).

Regarding ARGLU1 (UniProt Q9NWB6), the log2 fold change was 0.012 (inactive).
